RMI FANCM FP: inhibitors of human RMI core complex binding to FANCM MM2; AID 1159607; 70,000 tested, 0.58% active; FP signal (polarization) at 33 µM; Fluorescence polarization, RMI core complex with F-MM2 peptide; stronger effect = lower value; in the data active means FP signal below about 40
* marks the source's active call; other numbers are inactive results; ! = repeats disagree. The full list was thinned out, with hits kept by preference.

SMILES | RMI FANCM FP
COc1cc(/C=N\NC(=O)c2ccccc2CO)cc(OC)c1OC | 58
O=C(CN1C(=O)/C(=C/c2ccco2)SC1=S)Nc1ccc(C(=O)O)cc1 | 64
N#C/C(=C\c1ccc(O)c(O)c1)C(=O)c1ccc(O)c(O)c1 | 93
COc1ccc(N2CCN(c3ncnc4c3cnn4CCNC(=O)c3snnc3C)CC2)cc1 | 64
N#C/C(=C\c1ccc(Cl)c(Cl)c1)c1nc2ccccc2c(=O)[nH]1 | 62
C(=NCc1ccccc1)c1ccc2c(c1)OCO2 | 53
CN1CCc2cc(C(CNC(=O)C(=O)NCc3ccccc3)N(C)C)ccc21 (stereo unspecified) | 70
CCOC(=O)N1CCC(NC(=O)c2ccc(OCc3ccc4ccccc4n3)cc2)CC1 | 59
c1ccc(Oc2cccc(Oc3ccccc3)c2)cc1 | 58
COc1c2ccc(C(=O)O)cc2nn1C | 69
CCOc1cccc2c1Oc1[nH]c(-c3cccc(OC)c3O)nc(=S)c1C2 | 12*
COC(=O)c1sccc1NC(=S)Nc1ccsc1C(=O)OC | 57
Cc1ccccc1C(=O)Nc1ccc(-c2ccc3nnc(-c4ccccn4)n3n2)cc1 | 66
N#Cc1c(-c2ccc3c(c2)OCO3)nc(N2CCCCC2)[nH]c1=O | 23*
CN(C)c1ccc(/C=C/C#N)cc1 | 73
CCOC(=O)N1CCc2c(sc(N)c2-c2nc3ccccc3s2)C1 | 76
N#C/C(=C\c1ccc(-c2cccc(C(F)(F)F)c2)o1)C(N)=S | 41
CC(C)(C)C(=O)N1CCc2ccc(NC(=O)C3(c4ccccc4)CCOCC3)cc21 | 67
O=C(N/N=C\c1c(Cl)cccc1Cl)C(=O)Nc1ccc(F)cc1 | 59
Cc1nc2ccc(NS(=O)(=O)c3ccc4c(c3)OCCO4)cc2c(=O)n1-c1ccccc1 | 63
CCOC(=O)/C=C/CSc1nc2sc3c(c2c(=O)[nH]1)CCCC3 | 53
Cc1ccc(C(=O)NN2C(=O)/C(=C/c3ccc(N(C)C)cc3)SC2=S)cc1 | 104
O=C(c1ccno1)N1CCN(C2c3ccccc3-c3ccccc32)CC1 | -13*!
COc1ccccc1Oc1cn[nH]c1-c1ccc(O)cc1O | 57
CS(=O)(=O)N1CCCCC1C(=O)N1CCN(c2ccccc2)CC1 (stereo unspecified) | 65
SMILES | RMI FANCM FP
O=C(CN1CCN(Cc2nc(-c3ccco3)cs2)CC1)N1CCCC1 | 40*
OC(COc1ccc(-c2nnco2)cc1)CN1CCOCC1 (stereo unspecified) | 60
CCOC(=O)c1cn(Cc2ccccc2F)c2ccc(F)cc2c1=O | 63
COc1ccc2nc(-c3ccc(F)c(NC(=O)c4ccccc4C)c3)cn2n1 | 98
CN(C)C(CNC(=O)C(=O)NCc1ccc2c(c1)OCO2)c1cccs1 (stereo unspecified) | 51
CSc1nc2ccc(NC(=O)C3CCCN(S(C)(=O)=O)C3)cc2s1 (stereo unspecified) | 72
COc1cc(C(=O)Nc2ccccc2C(=O)NCC2CCCO2)cc(OC)c1OC (stereo unspecified) | 64
Oc1c(Br)cc(Br)cc1C=Nc1ccc(-c2ccccc2)cc1 | 43
COc1cc(Cn2cc(CC(=O)NCc3cccs3)c3ccccc32)cc(OC)c1 | 70
O=C(NC1CC(=O)N(c2cccc(F)c2)C1)N1CCN(Cc2ccc3c(c2)OCO3)CC1 (stereo unspecified) | 58
N#C/C(=C\Nc1ccc(S(=O)(=O)NC(N)=O)cc1)c1nc(-c2ccc(Cl)cc2)cs1 | 15*
O=[N+]([O-])c1cccc(-c2nnc3c4cnn(-c5ccc(F)cc5)c4ncn23)c1 | 64
Cc1ccc2oc(C(=O)O)cc(=O)c2c1 | 59
COc1ccc(C)cc1S(=O)(=O)N1CCN(Cc2nc(C(C)(C)C)cs2)CC1 | 62
O=[N+]([O-])c1ccc(Sc2ccc(Cl)cc2Cl)c2nonc12 | 33*
COc1ccc(S(=O)(=O)NCc2ccco2)c(C)c1C | 64
O=C(Cc1nc2ccccc2s1)c1ccc(O)cc1O | 24*
O=C(CCn1cnc2c([nH]c3ccccc32)c1=O)NCc1ccc(Cl)cc1 | 63
Cc1cc(NS(=O)(=O)c2ccc(NC(=O)c3cc(Cl)ccc3[N+](=O)[O-])cc2)no1 | 53
COc1cccc(N2CCc3c(C)c(C#N)c4nc5ccccc5n4c32)c1 | 14*
CC1CC(C)CN(S(=O)(=O)c2cc3c4c(c2)CCC(=O)N4CCC3)C1 (stereo unspecified) | 54
Cc1cccc(N2C(=O)/C(=C/C=C/c3ccco3)SC2=S)c1C | 9*
O=C1c2cccc(O)c2CCN1Cc1ccc(Cl)cc1 | 68
O=C(O)/C=C\C(=O)Nc1ccccc1OC(F)(F)F | 53
Cc1cc(NC(=O)c2ccc(S(C)(=O)=O)cc2)n(C)n1 | 67
SMILES | RMI FANCM FP
CCOc1cccc2cc(-c3csc(NC(=O)c4ccc(C(C)=O)cc4)n3)oc12 | 53
COc1cc(OC)cc(C(=O)NCC(c2ccsc2)N2CCCC2)c1 (stereo unspecified) | 9*
Cc1nn(CC#N)c(=O)c2c1cnn2-c1ccc(F)cc1 | 57
Cc1ccc(-c2csc(=NC34CC5CC(CC(C5)C3)C4)n2-c2ccccc2)c(C)c1 | 61
CCOC(=O)c1ccc(N)cc1 | 56
COC(=O)c1sc(SC)c(C#N)c1-c1ccco1 | 57
Cc1cc(=O)oc2c(O)c(O)ccc12 | 66
CCOC(=O)c1c(C)oc2c1c(C=NC1CC(C)(C)NC(C)(C)C1)c(O)c1ccccc12 | 8*
O=C(CSc1nc2c(c(=O)n1-c1ccc([N+](=O)[O-])cc1)SCC2)N1CCCc2ccccc21 | 24*
COc1ccc(-c2cc(-c3ccc(C)c(C)c3)nc3sc(C(=O)Nc4nsc(-c5ccc(Cl)cc5)n4)c(N)c23)cc1 | 78
COc1ccc(N2CCN(Cc3nc4c(c(=O)n(C)c(=O)n4C)n3Cc3ccccc3Cl)CC2)cc1 | 58
O=C(O)C=Cc1ccc(O)c(O)c1 | 60
COc1ccccc1OCC(O)CNC(C)(C)C (stereo unspecified) | 71
N#C/C(=C\c1ccc([N+](=O)[O-])cc1)c1nc2ccccc2[nH]1 | 57
O=c1c2sc3ccccc3c2[nH]c(=S)n1CC1CCCO1 (stereo unspecified) | 57
CC(Oc1ccccc1)C(=O)Nc1sccc1-c1nc2ccccc2s1 (stereo unspecified) | 116
O=C1C=CC(=NS(=O)(=O)c2ccc(F)cc2)C=C1 | 2*
CC1CCN(C(=O)Cc2csc(Nc3ccc(S(C)(=O)=O)cc3)n2)CC1 | 68
COc1ccc(-c2csc(SCc3ccc(C(=O)N4CCOCC4)o3)n2)cc1OC | 60
CCOC(=O)c1ccc(N2CCOCC2)c(NS(=O)(=O)c2ccccc2[N+](=O)[O-])c1 | 52
CCOC(=O)/C(C#N)=C/c1ccc(-c2cccs2)s1 | 82
O=c1c2scc(-c3cccc(Cl)c3)c2ncn1Cc1cc(=O)n2ccccc2n1 | 16*
O=[N+]([O-])c1cnc(Sc2nnc(-c3ccc(Cl)cc3)o2)s1 | 55
Cn1c(SCc2ccc([N+](=O)[O-])cc2)nc2c(c1=O)SCC2 | 55
COCC(=O)NCCOc1ccc2nnc(-c3ccccc3)n2n1 | 26*
Cc1ccc(C(=O)Nc2sc3c(c2-c2nc4ccccc4s2)CCN(C(C)C)C3)c(C)c1 | 36

Screens from PubChem.
